Source: PubChem BioAssay
Pf growth 48h: P. falciparum growth inhibition at 48 hours (one generation). P. falciparum luciferase growth in erythrocytes, 48 h. AID 504832. hit rate 5.9% among 310,000. Potency, µM (doses to about 28.7 µM), for inactives: at the top dose activity change, negative = inhibition, most hits filed as inhibitors; further: potency means the concentration at half of the fitted maximal effect; on the % scale 0 is the no-effect control and ±100 the full control effect
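Here the parasites carry a stable luciferase gene and grow inside erythrocytes in Albumax-based RPMI medium with compound for one erythrocytic cycle. Activity is scored as loss of luminescent signal.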
Shiga toxin inh: Shiga toxin inhibition; Vero cells, Shiga toxin protein synthesis inhibition reporter; inhibition, % at 38.7 µM; hit rate 9.2% among 290,000; AID 2315; in the data active means inhibition mostly above about 28%, no sharp cut-off; inactive means mostly below about 43%; further: 0% is about no effect
Pf growth 96h: P. falciparum growth inhibition at 96 hours; P. falciparum luciferase reporter growth, 96 h; Potency, µM (doses to about 28.7 µM), inactives show at the highest dose activity change, negative = inhibition, actives largely listed as inhibitors; hit rate 6.9% among 320,000; AID 504834; further: potency means the concentration at half of the fitted maximal effect; on the % scale 0 is the no-effect control and ±100 the full control effect
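Compounds incubated with erythrocytes infected by luciferase-expressing P. falciparum (2% hematocrit, 0.05% parasitemia final) for 96 hours, 37 C in 5% CO2. Growth inhibition scored as decreased luciferase luminescence.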
SARS PLP yeast: inhibitors of SARS-CoV papain-like protease in yeast | S. cerevisiae expressing SARS-CoV PLpro, growth rescue | Potency, µM (series often up to 32.9 µM), inactives show top-dose activity, positive = growth rescue, usual class: activators | hit rate 0.19% among 330,000 | AID 485353; calls by dose curve; further: potency means the concentration at half of the fitted maximal effect; 0% is about no effect; nearly all actives have a fitted effect of over 55% in size
Cycloheximide cs: counter-screen for Shiga toxin inhibitors: cycloheximide protein synthesis inhibition | cell reporter, cycloheximide protein synthesis inhibition counterscreen | max response, % | hit rate 12% among 300,000 | AID 2314; in the data active means max response mostly above about 13%, no sharp cut-off; inactive means mostly below about 14%; further: read at 38.3 µM for the half of the compounds with a filed dose; 0% is about no effect
NS1 function inh: blocks influenza NS1 protein function; AID 2326; Potency, µM (highest dose often 46.1 µM), for inactives: top-dose activity, positive = more growth; hit rate 0.4% among 270,000; calls by dose curve; further: potency means the concentration at half of the fitted maximal effect; actives are rising curves; nearly all actives have a fitted effect of over 50% in size
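A cell-based growth assay was used: compounds that relieve NS1-induced slow growth of budding yeast raise OD600. Assay medium was yeast nitrogen base with ammonium sulphate and -URA supplement, pH 6.0, with 2% galactose.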
* marks the source's active call; other numbers are inactive results; ? = inconclusive; / = not tested or not shown; + = active, no number. In the library only some 21% were active in any assay of this set; here they are far more common. Unless noted, the call rests on the fitted dose curve; in most records, active means well fitted inhibition curve with a large enough effect; inconclusive means small, poorly fitted or top-dose-only effect, or another doubt; inactive means no such curve, though single readings can be large or run the other way.

SMILES	Pf growth 48h	Shiga toxin inh	Pf growth 96h	SARS PLP yeast	Cycloheximide cs	NS1 function inh
CN(c1ccccc1)c1ccc(/C=N/N2CCOCC2)cc1	253%	61*	228%	-15%	84*	-6%
CC(=O)N(CCC1(C(C)C)CCOC(C)(C)C1)C(C)c1cccs1 (centres undefined)	?	-4	?	-1%	9	-7%
Cc1cc(C)nc(N/N=C/c2ccccc2OCc2ccccc2)n1	0%	33	-13%	-12%	12*	3%
Nc1ccc(-c2nc3cc([N+](=O)[O-])ccc3o2)cc1	214%	74*	79%	1%	106*	?
O=C(CCCN1C(=O)/C(=C\c2cccc(Br)c2)SC1=S)Nc1cccnc1	?	-10	8%	1%	-3	13%
COc1ccc(NC(=O)C(OC)c2ccccc2)cc1Cl (centres undefined)	-2%	8	231%	14%	7	-1%
CCc1ccc2c(c1)C1(C(=O)N2)N2CCCC2C(C(=O)c2ccc3ccccc3c2)C12C(=O)Nc1ccccc12 (centres undefined)	?	65*	2.3µM*	-15%	46*	-1%
O=C1C=C(c2ccc(C(=O)O)cc2)C[C@@H](c2ccc3c(c2)OCO3)C1	30%	/	88%	4%	/	/
Cc1ccc(NC(=O)c2ccsc2)cc1NS(C)(=O)=O	-15%	-1	-20%	-1%	7	-5%
COc1cc(CCC(=O)OCC(=O)Nc2ccc(F)cc2F)cc(OC)c1OC	0%	4	-26%	2%	-2	-1%
COc1ccc(OCC(=O)NC(=O)c2ccccc2OC)c([N+](=O)[O-])c1	2%	/	6%	-2%	/	/
CCN(CC)CCNC(=O)c1cccc(NC(=O)C(=O)c2cc(Br)ccc2NC(C)=O)c1	10µM*	-12	?	1%	-4	/
CC(=O)c1ccc(NC(=O)c2ccc(C)c(S(=O)(=O)N3CCOCC3)c2)cc1	?	28	30%	8%	2	3%
Cc1ccc(-c2csc(NC(=O)C3=NN(c4ccccc4)C(=O)CC3)n2)cc1	?	26	?	11%	4	11%
CCOc1cc(S(=O)(=O)NCc2ccc(OC)cc2)c(OCC)cc1-n1cnnn1	/	-4	?	-13%	-1	-2%
COc1ccc(OC)c(S(=O)(=O)N2CCC(C(=O)Nc3ccccc3)CC2)c1	7%	-18	?	2%	-1	4%
O=C(O)CN1C(=O)c2ccc(Oc3ccc4c(c3)C(=O)N(CC(=O)O)C4=O)cc2C1=O	2.1µM*	-12	50%	0%	-5	1%
COc1ccc(CCN2C(=O)c3[nH]nc(-c4ccccc4O)c3C2c2cccc(O)c2)cc1OC (centres undefined)	10µM*	-8	13µM*	-3%	-6	9%
Cn1c(C(=O)N2CCCC(C(=O)NCCCc3ccccc3)C2)cc2sccc21 (centres undefined)	?	36	?	7%	10	-13%
CC1CCCC(NC(=S)NC(=O)c2cncc(Br)c2)C1C (centres undefined)	13µM*	18	23%	?	-2	3%
Cn1c2cc(C#N)sc2c2cnn(Cc3ccccc3F)c(=O)c21	/	-14	/	/	-8	/
Cn1cc2ccc([N+](=O)[O-])cc2n1	22%	-3	33%	2%	-2	5%
CCc1ccccc1N(CC(=O)N1CCCC1)S(C)(=O)=O	-2%	-10	10µM*	1%	1	-13%
Cc1sc(NC(=S)NC(=O)c2ccco2)c(C#N)c1C	39%	27	-39%	-2%	15*	-4%
COc1ccc(CCNC(=O)C2CCN(C(=O)c3ccc(C(C)(C)C)cc3)CC2)cc1	?	16	-1%	3%	5	-3%
SMILES	Pf growth 48h	Shiga toxin inh	Pf growth 96h	SARS PLP yeast	Cycloheximide cs	NS1 function inh
CC(Oc1ccccc1)C(=O)N1CCN=C1SCc1ccccc1F (centres undefined)	?	20	-18%	-1%	3	-8%
COc1ccc(OCC(=O)NCc2ccc(Cl)cc2)cc1	14%	/	?	3%	1	0%
CC1CCCC(C)N1CCCNC(=O)c1nn(C)c2c1CSc1ccccc1-2 (centres undefined)	?	-3	?	5%	-3	1%
COc1ccc(NS(=O)(=O)c2ccc(C)c(NC(=O)c3ccc(C)c(S(=O)(=O)N4CCOCC4)c3)c2)cc1	?	-9	15µM*	-1%	-2	?
COc1ccc(OCCOc2cccc(C=C3C(=O)NC(=O)NC3=O)c2)cc1	321%	33*	20%	0%	33*	-32%
Cc1ccc(NC(=O)CCSc2ccccn2)cc1	198%	+	237%	5%	59*	-7%
Cc1cccn2c(=O)nc(SCC(=O)N3CCC(Cc4ccccc4)CC3)nc12	?	/	?	-5%	/	/
CCC1(CC)C(=O)C2=C3C1[C@H](C(=O)OC)C=C(C(=O)OC)C[C@H]3n1c(=O)n(-c3ccccc3)c(=O)n1[C@H]2C (some centres undefined)	/	-4	/	/	-4	/
CCOC(=O)Cc1cc(=O)[nH]c(/N=C(\N)Nc2ccc(C)cc2C)n1	/	12	19%	3%	2	0%
COc1ccc(S(=O)(=O)NCC(=O)N(Cc2ccco2)C(C(=O)NC(C)(C)C)C(C)C)cc1 (centres undefined)	-8%	23	?	-1%	-6	-4%
COC(=O)/C=C1\S/C(=N/N=C/c2ccccc2)NC1=O	-23%	-4	-12%	-16%	10	-7%
CC1=CC(C)(C)N(C(=O)CSc2nnc(-c3ccc(C)cc3)o2)c2ccc(C)cc21	/	-9	9.3µM*	-25%	11	-5%
CNC(=S)N(Cc1ccco1)Cc1cc2cc(OC)c(OC)cc2[nH]c1=O	?	-6	-56%	0%	1	0%
CCCCNC(=O)/C(C#N)=C/c1ccc2c(c1)OCCO2	-2%	50*	-18%	-4%	47*	-1%
COc1ccc(CCC(=O)Nc2nc3ccccc3[nH]2)cc1OC	/	-3	-9%	-5%	-4	7%
CCN(CC(=O)NCc1ccc(F)cc1)C(=O)C1CCN(C(=O)Nc2ccccc2)CC1	-11%	58	/	7%	13*	-7%
CCOC(=O)C1CCN(C(=S)Nc2ccc(CC)cc2)CC1	50%	54	?	23%	43*	/
CCOC(=O)N1CCN(C(=O)c2cn(C)c3ccc(S(=O)(=O)N4CCOCC4)cc3c2=O)CC1	9%	-14	12µM*	-5%	-2	-6%
